# Screening results from PubChem.
# Only some compounds are listed: those with a hit (about 3.2% of all), similar ones and a draw of the others.
# Nrf2 inh: Nrf2 pathway inhibition; A549 ARE-Fluc reporter, luciferase luminescence, 18-24 h; Potency, µM (doses to about 46 µM), actives largely listed as inhibitors; 360,000 compounds, 2.1% hits; further: nearly all actives have a fitted effect of over 60% in size
#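 Quantitative HTS in A549 cells stably bearing an antioxidant response element-firefly luciferase construct. Inhibition of Nrf2-driven transcription was scored by luminescence after 18-24 h of compound exposure at 37 °C.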
# IL-2 act: activates IL-2 in a cell-based reporter assay; IL-2 activation reporter assay, cell-based qHTS; stimulated with anti-CD3/CD4/CD28 beads; in transgenic mouse T cells; activation, % (series mostly up to about 46 µM); 360,000 compounds, 0.065% hits; AID 652025; in the data active means activation above about 50%; inconclusive means mostly about 30% to 49%
#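 Screening format: compound pinned onto unstimulated transgenic mouse T cells, 60 min incubation, then anti-CD3/anti-CD4/anti-CD28 bead stimulation for 18 hours at 37 degrees C, followed by EGFP and DsRed detection.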
# BRCA1 expr act: increases BRCA1 expression; MCF7-BRCA1-FFLuc reporter, luminescence, 48 h; response scale: scaled: vehicle 0%, 10 µM genistein 100%; Potency, µM (titrated, usually from 46.1 µM), most hits filed as activators; 380,000 compounds, 1.1% hits; further: nearly all actives have a fitted effect of over 80% in size
#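 Compounds are tested at multiple concentrations on MCF7 BRCA1-luciferase reporter cells seeded at 2000 per well; after 48 h, a single luminescence end-point is taken and curves fitted to the normalized data.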
# A549 viability: counter-screen for Nrf2 inhibitors: cytotoxicity in A549 cells; Potency, µM (titrated, usually from 46 µM), hits mostly inhibitors; A549 ARE-Fluc cells, CellTiter-Fluor viability, 18-24 h; 390,000 compounds, 0.16% hits; AID 504648
#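 A549 ARE-Fluc cells in 5% FBS OPTI-MEM, 5000 cells/well, rested 2 h then exposed to compounds in concentration-response for 18-24 h at 37 °C. Viability by CellTiter-Fluor fluorescence (Ex 405/Em 525) after 30 min; luciferase luminescence (BugLite, 15 min, RT) read afterwards.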
# Nrf2 ARE act: Nrf2 pathway activation; AREc32 ARE-luciferase reporter (MCF7-derived line), luminescence, 24 h; Potency, µM (series often up to 46.1 µM), actives largely listed as activators; 410,000 compounds, 0.31% hits; AID 624171; further: nearly all actives have a fitted effect of over 65% in size
#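 For detection, Steady-Glo was added and plates sat 30 min at RT; before that, AREc32_Fluc cells grown overnight in OPTI-MEM/5% FBS had been treated with 23 nL compound for 24 hr at 37 deg C.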
# p53 reactivator: mutant p53 re-activation in reporter cells; 320,000 compounds, 0.063% hits; H1299 p53-A138V BP100-luciferase reporter, luminescence, 24 h; Potency, µM (titrated, usually from 92.2 µM), usual class: activators; further: nearly all actives have a fitted effect of over 45% in size
#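 p53-null H1299 cells stably carrying temperature-sensitive p53-A138V and a BP100-luciferase reporter were pinned with compounds (4-point, 1:5 series) and held 24 hrs at 37 deg C. Luminescence was read 10 min after detection reagent.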
# Hits are given with their value; i = inactive; ? = inconclusive; nt = no result given; [ ] = remark or other dose. Unless noted, the call rests on the fitted dose curve; in most records, active means well fitted curve in the direction sought with a large enough effect; inconclusive means small, poorly fitted or top-dose-only effect, or another doubt; inactive means no such curve, though single readings can be large; an effect the other way counts as inactive or inconclusive.
SMILES,Nrf2 inh,IL-2 act,BRCA1 expr act,A549 viability,Nrf2 ARE act,p53 reactivator
O=C(NC1CCCCC1)c1ccc(CSc2nc3cccnc3n2Cc2ccc(F)cc2)cc1,i,nt,nt,i,i,nt
COc1ccc(OC)c(/C=C/C(=O)Nc2cccc(S(=O)(=O)N3CCCC3)c2)c1,13µM,i,i,i,i,i
CC1CCN(C(=O)CSc2nnc(NC(=O)Nc3ccccc3)s2)CC1,nt,nt,nt,i,i,nt
Clc1ccc(-n2nnnc2-c2cnc(-c3ccncc3)nc2-c2cccs2)cc1,?,i,i,i,i,i
Cc1cc(C)cc(NC(=O)N2CCC(C(=O)c3ccc(F)cc3)CC2)c1,15µM,i,i,i,i,i
CC(C)Oc1ccc(C(=O)NC2CCCCC2)cc1,nt,i,4.47µM,i,i,i
CC(C)N(C(=O)CSc1nc(Cc2ccccc2)nc2ccccc12)C(C)C,18µM,i,i,i,i,nt
CCn1ncc(/C=C/C(=O)c2ccccc2)c1C,?,i,11µM,i,?,?
Cc1ccc(-c2nonc2NC(=O)c2ccco2)cc1C,?,nt,nt,i,i,nt
CC(=O)C1=C(C)OC(N)=C(C#N)C1c1cccc([N+](=O)[O-])c1 (configuration not stated),i,i,i,i,i,i
COc1ccc(N(Cc2cccs2)C(=O)COc2ccc([N+](=O)[O-])cc2)cc1,i,nt,nt,i,i,nt
CC(=O)c1cccc(NC(=O)NCc2ccc3c(c2)OCO3)c1,i,i,i,i,i,i
CCCC1(C)Nc2ccccc2-c2nc3ccccc3n21 (configuration not stated),i,i,8.9µM,i,i,?
CCSC1=C(C#N)C(c2ccc(Cl)cc2)C2=C(CCCC2=O)N1 (configuration not stated),21µM,i,i,?,i,i
COc1ccc(C(=O)N2c3ccccc3C(=O)OC2c2ccc3c(c2)OCO3)cc1 (configuration not stated),?,i,11.2µM,i,i,?
CCN1CCN(c2c(S(=O)(=O)c3ccc(C)c(C)c3)cnc3cc(OC)c(OC)cc23)CC1,i,nt,nt,i,i,nt
O=C(CNc1cccc(F)c1)N1CCc2ccccc2C1,?,i,7.9µM,i,i,?
CC(CC(=O)c1cccs1)CC(=O)c1cccs1,?,i,12.6µM,i,i,?
O=C(O)c1ccccc1NC(=O)N1c2ccccc2Sc2ccccc21,i,nt,nt,i,i,nt
COc1ccc(/C=N/Nc2ccc([N+](=O)[O-])cc2)cc1Cn1cc([N+](=O)[O-])cn1,?,i,i,?,i,i
O=C(CCl)Nc1ccc2c(c1)OCO2,i,i,i,i,14.1µM,i
CCOc1ccc(N(C)S(=O)(=O)c2c(C(=O)N3CCC(C)CC3)c(C)n(C)c2C)cc1,nt,nt,nt,i,i,nt
COc1ccccc1C(=O)NCC(=O)Nc1ccc2c(c1)OCO2,i,i,i,i,i,i
CC(=O)c1cccc(NC(=O)c2cnn3ccccc23)c1,i,i,3.55µM,i,i,?
Cc1cn(C)c(CC(=O)N2CCN(c3ccc(F)cc3)CC2)c1C(=O)O,nt,nt,nt,i,i,nt
SMILES,Nrf2 inh,IL-2 act,BRCA1 expr act,A549 viability,Nrf2 ARE act,p53 reactivator
Cc1csc(NC(=O)CSc2nnc(-c3ccoc3C)o2)n1,i,i,10µM,i,i,?
O=C(/C=C/C=C/c1ccccc1)c1ccco1,i,i,i,i,11.2µM,22.4µM
CCC(=O)N(CC)c1nc(-c2ccc(OC)cc2)cs1,?,i,11µM,i,i,?
CCC(c1nnnn1C1CCCCC1)N(Cc1ccco1)Cc1cc2ccc(OC)cc2[nH]c1=O (configuration not stated),23.1µM,i,i,?,i,i
Cc1ccc(-c2nnc(NC(=O)c3ccco3)s2)cc1,?,i,2.2µM,i,i,?
CCc1cccc(NC(=O)CCS(=O)(=O)c2ccc3nc(C)sc3c2)c1,i,nt,nt,i,i,nt
Cc1nc2ccc(NC(=O)c3ccc4ccccc4n3)cc2s1,?,i,i,i,i,i
CCN(C(=O)COC(=O)c1cccnc1Nc1cccc(C(F)(F)F)c1)C1CCS(=O)(=O)C1 (configuration not stated),i,i,i,i,11.2µM,i
CSc1nsc(SCC(=O)Nc2ccc(NC(C)=O)cc2)n1,i,i,i,i,i,i
O=C(O)C(Cc1ccnc2ccccc12)=NO,i,i,i,i,i,nt
COc1ccc(CNC(=O)CCc2c(C)nc3c(c2C)c(=O)n(C)c(=O)n3C)cc1,i,nt,i,i,i,nt
Clc1cccc(CNc2ccn3nc(-c4cccs4)cc3n2)c1,nt,i,8.9µM,nt,i[9.22 µM],nt
CCCCCOc1ccc(/C=C/C(=O)Nc2sc(C(C)=O)c(C)c2C(=O)OCC)cc1OC,i,nt,nt,i,?,nt
COc1cc2c(ccc3cc(OC)c(OC)c(O)c32)cc1O,i,i,i,i,i,i
O=c1c2oc3ccccc3c2n(Cc2cccc(F)c2)c(=O)n1Cc1ccc2c(c1)OCO2,i,nt,nt,i,i,nt
O=[N+]([O-])c1ccc(/C=N/Nc2nc(-c3ccccc3)c3cc(Br)ccc3n2)o1,i,i,i,i,i,i
COc1ccc(C2=Nn3c(nnc3-c3ccccc3C)SC2)cc1OC,i,nt,nt,i,nt,nt
CCCOc1ccc(C(=O)NNC(=S)NC(=O)c2cccs2)cc1,7.3µM,i,i,i,i,i
CCN(CC)C(=O)Cn1c(=O)cc(C)c2c(C)nn(-c3ccc(C)cc3)c21,i,nt,nt,i,i,nt
COc1ccc(CNC(=O)c2cc3cc(C)ccc3n2C)cc1,?,nt,nt,i,i,nt
COc1ccc(-c2noc(CCCC(=O)NC3CCCC3)n2)cc1,11.6µM,i,i,?,i,i
COc1cccc(-c2nnc(NC(=O)c3ccco3)s2)c1,?,i,6.3µM,i,i,i
Cc1ccc2c(CC(=O)N(Cc3ccc(N(C)C)cc3)Cc3ccco3)coc2c1C,23µM,nt,nt,i,i,nt
CS(=O)(=O)N(Cc1ccccc1)c1ccc(C(=O)Nc2cccc(Cl)c2)cc1,?,nt,nt,i,i,nt
Cc1ccccc1COC(=O)c1ccc(-c2nnn(Cc3ccccc3F)n2)cc1,i,nt,nt,i,i,nt
